Drawing on PubChem BioAssay (NCATS), this text covers Potency for 16 compounds.

Structures are written as SMILES. Inconclusive results are not listed. Active and inactive are the calls of the source. Calls come from the whole dose curve; as a rule, active = well fitted inhibition curve with a large enough effect; inconclusive = small, poorly fitted or top-dose-only effect; inactive = flat fitted curve, though single readings scatter.

Assay in all cases: qHTS profiling for inhibitors of Plasmodium falciparum proliferation (AID 504749); note: nearly all actives have a fitted effect of over 60% in size
Common to all, as to details: P. falciparum in erythrocytes, SYBR Green DNA, 72 h; series mostly up to 28.7 µM

One assay has as its system AS120. Summed up: (§1)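 Readout was DNA-dye fluorescence from lysed cultures, ex 485/em 535 nm. Parasitized red cells had grown 72 h with compound; data scaled between 0.29 uM artemisinin and DMSO wells and corrected using vehicle-only plates.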
For the next assay, the system named is CP194. An outline of the steps: as §1
For the next assay, the system named is CP217. An outline of the steps:
as §1

The subject of the next assay is CP256. Summed up: as §1
In another assay the test system is CP265. Summed up:
as §1

For the next assay, the system named is CP335. Summed up:
as §1

In the next assay the test system is N140. An outline of the steps:
as §1

A further assay deals with PC26. Summed up: as §1
The next assay deals with SC27B. An outline of the steps:
as §1

Another assay deals with 3D7. Summed up: as §1
The next assay relates to AA1029. Summed up:
as §1

In the next assay the test system is CP266. Summed up: as §1
A further assay concerns DFO2036. Summed up:
as §1

Another assay deals with DIV14. An outline of the steps: as §1
Another assay relates to DIV30. Summed up: as §1
The test system of a further assay is GB4. An outline of the steps:
as §1

Another assay concerns HB3. Summed up: as §1
The next assay concerns P94_40. An outline of the steps:
as §1

The subject of another assay is PAD. Summed up:
as §1

The subject of a further assay is CP247. An outline of the steps:
as §1
Potency is the fitted concentration of half-maximal effect.

As to `CN(C)C1C(=O)C(C(N)=O)C(=O)C2(O)C(=O)C3C(=O)c4c(O)cccc4C(C)(O)C3C(O)C12` (configuration not stated), the Potency entry in the assay with AS120, in the assay with CP194, in the assay on CP217, in the assay on CP256, in the assay on CP265 and in the assay with N140 was “inactive” each time. The Potency entry in the assay on PC26 and in the assay on SC27B was “inactive” throughout. In addition, the Potency in the assay on CP335 is 6010 nM (active).
For the compound `C#C[C@]1(O)CC[C@H]2[C@@H]3CCC4=CC(=O)CCC4(C)[C@H]3CCC21C` (some centres not stated), the Potency result in the assay with 3D7, in the assay on AA1029, in the assay with AS120, in the assay with CP194, in the assay with CP217 and with CP256 was “inactive” throughout. In addition, the Potency result in the assay on CP265, with CP266, with CP335, in the assay with DFO2036, in the assay on DIV14 and in the assay on DIV30 was “inactive” each time. Further, the Potency result in the assay on GB4, with HB3, with N140, in the assay on P94_40, with PAD and in the assay on PC26 was “inactive” in each case. Besides, the Potency entry in the assay on SC27B is “inactive”.
As to `CCC/C=C/C=C/C(=O)OC1/C(=C/C(=O)OC)CC2CC(C(C)O)OC(=O)CC(O)CC3CC(OC(C)=O)C(C)(C)C(O)(CC4C/C(=C/C(=O)OC)CC(/C=C\C(C)(C)C1(O)O2)O4)O3` (configuration not stated), the Potency is 2820 nM (active) in the assay on 3D7; 1780 nM (active) in the assay on AA1029; 1000 nM (active) in the assay on AS120; 794 nM (active) with CP217; 2820 nM (active) in the assay on CP247; 1260 nM (active) with CP256. The Potency was 1410 nM (active) in the assay with CP265; 1900 nM (active) in the assay on CP335; 1260 nM (active) in the assay with DFO2036; 1070 nM (active) with DIV14; 1070 nM (active) with DIV30; 1510 nM (active) in the assay with GB4. In addition, the Potency was 2240 nM (active) in the assay with HB3; 1120 nM (active) in the assay on N140; 2240 nM (active) with P94_40; 1780 nM (active) in the assay with PAD; 953 nM (active) with PC26; 2510 nM (active) with SC27B.
As for `CCN(CC)C(=O)N[C@@H]1C=C2c3cccc4[nH]cc(c34)C[C@H]2N(C)C1`, the Potency in the assay with AS120 was 12600 nM (active); with CP265, 10000 nM (active); in the assay on DIV14, 13500 nM (active); in the assay with DIV30, 8490 nM (active); with GB4, 8490 nM (active); with N140, 12600 nM (active). Besides, the values for the Potency in the assay on P94_40 and with PC26 were 8910 nM (active) and 12000 nM (active), respectively. Moreover, the Potency entry in the assay with CP266 and in the assay on DFO2036 was “inactive” throughout.
As to `CC(C)CCC(=O)OC1CCC2C3CCC4=CC(=O)CC[C@]4(C)C3CC[C@]12C` (some centres not stated), the Potency entry in the assay with CP194, in the assay on CP266, in the assay with DIV14, in the assay on DIV30 and in the assay with GB4 was “inactive” in each case. For the same compound, the Potency in the assay with CP256 and with CP265 was 7940 nM (active) each time.
With `O=[N+]([O-])OC1CO[C@H]2C(O[N+](=O)[O-])COC12` (some centres not stated), the Potency entry in the assay on 3D7, in the assay with AA1029, in the assay on AS120, with CP194, with CP217 and with CP247 was “inactive” throughout. Also, the Potency entry in the assay with CP256, with CP265, in the assay with CP266, in the assay with CP335, with DFO2036 and with DIV14 was “inactive” each time. For the same compound, the Potency entry with DIV30, in the assay on GB4, in the assay with HB3, in the assay with N140, in the assay with P94_40 and in the assay on PAD was “inactive” each time. The Potency entry with PC26 and in the assay on SC27B was “inactive” in each case.
For the compound `CC(Cc1ccccc1)N(C)C` (configuration not stated), the Potency entry in the assay on 3D7, in the assay with AA1029, in the assay on AS120, in the assay with CP194, with CP217 and with CP247 was “inactive” throughout. Besides, the Potency entry in the assay with CP256, in the assay on CP265, in the assay on CP266, in the assay on CP335, with DFO2036 and with DIV14 was “inactive” in each case. The Potency result with DIV30, with HB3, with N140, in the assay on P94_40, with PAD and in the assay with PC26 was “inactive” throughout. In addition, the Potency result with SC27B was “inactive”.
Take `CCC(=O)OC1(c2ccccc2)CCN(C)CC1C` (configuration not stated): the Potency entry with 3D7, in the assay with CP266, with DIV14, in the assay on DIV30, with HB3 and with PAD was “inactive” throughout. Besides, the Potency in the assay with GB4 was 7570 nM (active).
For the compound `O=C1CC2OCC=C3CN4CC[C@]56c7ccccc7N1C5C2[C@H]3C[C@H]46` (some centres not stated), the Potency entry with 3D7, in the assay with CP247, in the assay on HB3 and in the assay on PC26 was “inactive” throughout. The Potency in the assay with AA1029 is 10000 nM (active); in the assay on CP256 it was 8910 nM (active); with CP335, 5360 nM (active).
As to `COC(C(=O)C(O)C(C)O)C1Cc2cc3cc(OC4CC(OC5CC(O)C(OC)C(C)O5)C(OC(C)=O)C(C)O4)c(C)c(O)c3c(O)c2C(=O)C1OC1CC(OC2CC(OC3CC(C)(O)C(OC(C)=O)C(C)O3)C(O)C(C)O2)C(O)C(C)O1` (configuration not stated), the Potency with 3D7 is 631 nM (active); with AA1029 it was 794 nM (active); in the assay on AS120 it was 794 nM (active); in the assay with CP194, 6750 nM (active); in the assay with CP217, 1780 nM (active); in the assay with CP247 it was 1780 nM (active). The Potency with CP256 was 2510 nM (active); in the assay with CP265, 2240 nM (active); with CP335 it was 338 nM (active); with DFO2036, 1000 nM (active); in the assay with DIV14 it was 2390 nM (active); in the assay with GB4 it was 2130 nM (active). Besides, the Potency in the assay on HB3 was 355 nM (active); with N140, 1000 nM (active); with P94_40, 708 nM (active); with PAD, 891 nM (active); in the assay on SC27B, 1000 nM (active).
In the case of `O=C1CC2OCC=C3CN4CCC56c7ccccc7N1C5[C@H]2[C@H]3C[C@H]46` (some centres not stated) (tested in a mixture with another compound), the Potency result in the assay on CP217, in the assay with CP247, in the assay on CP256, in the assay with CP265, with CP266 and in the assay with CP335 was “inactive” throughout. Further, the Potency entry in the assay on DFO2036, in the assay on N140, with P94_40 and in the assay on SC27B was “inactive” throughout.
`CC(C)=CC1C(C(=O)OCc2coc(Cc3ccccc3)c2)C1(C)C` (configuration not stated): the Potency result in the assay with 3D7, in the assay on AA1029, in the assay with CP194, in the assay on CP217, in the assay on CP247 and in the assay on CP266 was “inactive” throughout. For the same compound, the Potency result in the assay with CP335, with DFO2036, in the assay on DIV14, with DIV30, with GB4 and in the assay with HB3 was “inactive” each time. In addition, the Potency result in the assay on N140, with P94_40, with PAD and in the assay on PC26 was “inactive” in each case.
Consider `CC(CO)NC(=O)C1C=C2c3cccc4[nH]cc(c34)CC2N(C)C1` (configuration not stated), for which the Potency entry in the assay on 3D7, in the assay with AA1029, in the assay with AS120, with CP194, in the assay on CP217 and in the assay on CP247 was “inactive” throughout. For the same compound, the Potency entry in the assay on CP256, in the assay on CP265, with CP266, with CP335, in the assay on DFO2036 and with DIV30 was “inactive” throughout. The Potency entry with GB4, with HB3, in the assay on N140, with P94_40, in the assay with PAD and in the assay on PC26 was “inactive” each time. Besides, in the assay with SC27B, the Potency entry is “inactive”.
With `C#CCN1CC(=O)N(COC(=O)[C@@H]2[C@@H](C=C(C)C)C2(C)C)C1=O`, the Potency entry with 3D7, in the assay on AA1029, with AS120, in the assay on CP194, in the assay on CP217 and with CP247 was “inactive” throughout. Moreover, the Potency result in the assay on CP256, with CP265, with CP335, in the assay on DFO2036, in the assay with DIV14 and in the assay on DIV30 was “inactive” throughout. In addition, the Potency result with GB4, in the assay on HB3, in the assay on N140, with P94_40, in the assay on PAD and in the assay with PC26 was “inactive” throughout. In addition, the Potency result with SC27B was “inactive”.
In the case of `CC(=O)Oc1ccc2c3c1OC1[C@@H](OC(C)=O)C=C[C@H]4[C@H](C2)N(C)CC[C@]314` (some centres not stated), the Potency result with 3D7, in the assay with AA1029, in the assay on AS120, in the assay on CP194, in the assay on CP217 and in the assay with CP247 was “inactive” throughout. The Potency entry with CP256, in the assay on CP265, in the assay with CP266, in the assay with CP335, in the assay with DFO2036 and in the assay with DIV14 was “inactive” throughout. Further, the Potency result with DIV30, in the assay with GB4, with HB3, with N140, in the assay on P94_40 and with PAD was “inactive” in each case. Besides, the Potency result with PC26 and with SC27B was “inactive” each time.
In the case of `CCCCCCC(=O)O[C@H]1CC[C@H]2[C@@H]3CCC4CC(=O)C=C(C)[C@]4(C)[C@H]3CC[C@]12C` (some centres not stated), the results for the Potency in the assay with 3D7, with CP335 and in the assay on HB3 were 11200 nM (active), 8490 nM (active) and 11200 nM (active), respectively. The Potency result in the assay on AA1029, with AS120, in the assay with CP194, with CP217, in the assay on CP247 and in the assay on CP256 was “inactive” each time. Besides, the Potency result in the assay with CP265, in the assay with CP266, with DFO2036, with DIV14, in the assay on DIV30 and in the assay with GB4 was “inactive” in each case. The Potency result in the assay on N140, in the assay on P94_40, in the assay on PAD, in the assay on PC26 and in the assay with SC27B was “inactive” in each case.
